# Compound activity (PubChem BioAssay)
# The full list was thinned out, with hits kept by preference.
# Artemis endo inh = Artemis endonuclease inhibitors, primary screen, biochemical, fluorescence intensity, FAM/BHQ-1 hairpin substrate. Protein artemis (Homo sapiens), Q96SD1. recombinant Artemis, quenched FAM hairpin cleavage fluorescence. inhibition, % at 10 µM. 0.78% of 30,000 active. AID 686954, 2013;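 active = at 10 µM dose, at least 30% inhibition, measured as corrected fluorescence normalized to stimulator and neutral control wells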
# Target sequence (Q96SD1 whole entry, looked up): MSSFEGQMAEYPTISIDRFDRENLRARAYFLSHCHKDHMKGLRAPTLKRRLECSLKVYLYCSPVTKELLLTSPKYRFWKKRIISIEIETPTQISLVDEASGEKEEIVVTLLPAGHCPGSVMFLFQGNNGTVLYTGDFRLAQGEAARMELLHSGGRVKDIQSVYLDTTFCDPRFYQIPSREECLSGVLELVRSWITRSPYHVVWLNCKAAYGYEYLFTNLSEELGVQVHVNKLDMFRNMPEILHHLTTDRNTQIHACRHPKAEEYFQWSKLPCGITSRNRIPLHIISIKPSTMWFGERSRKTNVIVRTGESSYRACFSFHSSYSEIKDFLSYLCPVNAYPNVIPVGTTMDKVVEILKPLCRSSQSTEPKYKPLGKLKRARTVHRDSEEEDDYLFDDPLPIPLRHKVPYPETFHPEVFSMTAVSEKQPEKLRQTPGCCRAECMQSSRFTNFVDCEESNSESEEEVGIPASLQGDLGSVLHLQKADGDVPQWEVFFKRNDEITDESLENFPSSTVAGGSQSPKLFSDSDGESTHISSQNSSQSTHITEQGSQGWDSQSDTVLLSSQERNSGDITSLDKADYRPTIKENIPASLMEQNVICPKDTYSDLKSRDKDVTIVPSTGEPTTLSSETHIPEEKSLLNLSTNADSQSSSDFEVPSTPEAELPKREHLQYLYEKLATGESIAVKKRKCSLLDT
# An asterisk follows results filed as active.
SMILES,Artemis endo inh
Cc1cc(OCC(=O)N2CCCC2)cc(C)c1Cl,4
Cc1cc(/C=N/n2cnnc2)c(C)n1-c1ccc(OCc2ccc(Cl)cc2)cc1,33*
CCN(CC)c1ccc(C=Nc2ccc(C#N)cc2)c(O)c1,2
O=C(CSc1ccc(Cl)cc1Cl)N1CCC(c2nc3ccccc3s2)CC1,18
Cc1ccc(NC(=O)CC2SC(=O)N(c3ccccc3)C2=O)cc1 (stereo not given),-4
CCOC(=O)c1c(NC(=O)CSc2nnnn2-c2ccccc2)sc2c1CCC(C)C2 (stereo not given),-4
COCCn1c(Cc2ccccc2)nnc1SCC(=O)NC(C)C,-3
CNC(=O)CC(=O)Nc1ccccc1C(=O)O,-5
O=C(CN1CCCC1)N/N=C/c1ccc(-c2cccc(Cl)c2)o1,0
COc1cc(C2C(C(C)=O)=C(O)C(=O)N2CCc2ccc(OC)c(OC)c2)ccc1O (stereo not given),1
S=C(Nc1ccccc1)Nc1cc(Cl)ccc1Oc1ccccc1,11
CCCCCCCCCCNC(=O)C(=O)Nc1ccccn1,5
Cc1cc(NS(=O)(=O)c2ccc(Nc3nc(-c4sc(N)nc4C)cs3)cc2)no1,59*
O=C(COC(=O)c1ccccc1Nc1cccc(C(F)(F)F)c1)NCc1ccco1,12
N#Cc1c(-c2ccccc2)c(-c2ccccc2)nn(CC(=O)NNC(=O)Nc2ccc(Cl)c(Cl)c2)c1=O,30*
Cc1ccc(-c2csc3ncnc(N4CCN(C(=O)c5ccccc5)CC4)c23)cc1,7
CCOc1cc(C2C(C(=O)c3ccc(C)o3)=C(O)C(=O)N2CCc2ccccc2)ccc1O (stereo not given),32*
Cc1ccc(Cl)cc1N1CCN(Cc2nc3ccsc3c(=O)[nH]2)CC1,-2
CC(C)(C)c1[nH]nc2c1C(Cc1ccccc1)C(C#N)=C(N)O2 (stereo not given),-2
CC(=O)N(/N=C1\Sc2ccccc2C1=O)c1ccccc1,31*
COCC(=O)N(C)c1nnc(-c2cnc(C)cn2)s1,-8
COc1ccc(OC)c(NC(=O)CSC2=NCCS2)c1,-10
COc1ccc(S(=O)(=O)N2CCCC(C(=O)NCc3ccncc3)C2)cc1 (stereo not given),-3
NC(=O)c1cc2cc(Br)ccc2oc1=NCc1ccccc1,1
COC(=O)Oc1ccc(/C=N/NC(=O)CN(c2ccccc2Cl)S(C)(=O)=O)cc1OC,-3
SMILES,Artemis endo inh
Cc1cccc(/C=C2/S/C(=N/N=C3\CC4CCC3(C)C4(C)C)NC2=O)c1 (stereo not given),23
COc1ccc(C(=O)c2ccc(Cl)cc2)cc1,-2
CCCCCCCCC/C(=N\O)c1ccccn1,35*
O=C(Nc1ccc(NC(=S)NC(=O)C(c2ccccc2)c2ccccc2)cc1)c1ccccc1,9
COc1cc(Nc2nnc(C)s2)c(Cl)cc1Cl,-3
COc1cccc(-c2csc(NC(C)=O)n2)c1,-5
CCC(NC(=O)NCc1cccnc1)(C(F)(F)F)C(F)(F)F,-4
O=C(O)c1ccccc1C(=O)OCc1ccccc1,-4
O=C(CN1CCN(c2ccccn2)CC1)Nc1cc(C(F)(F)F)ccc1Cl,4
N#Cc1c(N)nc2c(c1N)CC(COc1ccccc1)O2 (stereo not given),-7
COc1cc2oc3ccccc3c2cc1N(CC(=O)N1CCCCC1)S(=O)(=O)c1ccc(C)cc1,17
COc1cc(NCCCC(C)N)c2ncccc2c1 (stereo not given),55*
CCOC(=O)c1c(NC(=O)Cn2nnc(-c3ccc(Cl)cc3)n2)sc(CC)c1C,1
Cn1c(NCc2ccco2)nc2c1c(=O)n(Cc1ccc(Cl)c(Cl)c1)c(=O)n2C,9
CCn1ccc(C(=O)NC2=C(C#N)CCC2)n1,-5
COc1ccccc1-n1cnnc1SCC(=O)Nc1nc(C)c(Cl)cc1Cl,-5
COc1ccc2nc(-c3cccc(N)c3)[nH]c2c1,1
C(=N\N1CCN(C2c3ccccc3-c3ccccc32)CC1)/c1cccnc1,8
O=C(CC1CCCC1)Nc1ccc2c(c1)CCC2,-12
CCCCCCn1c(N2CCN(c3cccc(Cl)c3)CC2)nc2c1c(=O)[nH]c(=O)n2C,35*
Cc1nc(C)c(C(=O)Nc2ccccc2)s1,-4
Clc1ccc(-n2cccc2/C=N/n2cnnc2)cc1,-2
CN(C)c1ccc(/C=C/C=C2/SC(=S)N(c3ccccc3)C2=O)cc1,9
CCCSc1nc(N)nc(-c2cccs2)c1C#N,6
Cc1[nH]n(-c2ccccc2)c(=O)c1C=Nc1cnc2ccccc2c1,0
SMILES,Artemis endo inh
CSc1cccc(NC(=O)c2ccco2)c1,0
O=C1c2ccccc2C(=O)c2c1cccc2N1CCOCC1,4
Cc1nc(=S)n(-c2ccccc2)[nH]1,-5
COc1cccc(/C=N/NC(=O)CSc2nnc(C)n2-c2ccccc2)c1OC,-10
Cc1noc(NC(=O)c2ccccc2)c1C#N,2
O=C1OCCC1Sc1nc(-c2ccccc2)cs1 (stereo not given),9
COc1ccc(Nc2nc(NCc3ccco3)nc(N/N=C/c3ccccc3)n2)cc1,72*
CCN1N=C(c2ccccc2)Cn2c1nc1ccccc12,8
O=C(O)CC(C(=O)O)N1C(=O)/C(=C/c2ccc(-c3nc4ccccc4s3)o2)SC1=S (stereo not given),64*
Cc1cc(Cl)cc(Br)c1OCCNCC(C)O (stereo not given),31*
N#Cc1sc2nc3c(c(-c4ccco4)c2c1N)CCCC3,13
COc1ccc(N2CCN(CC(O)COc3ccc4c(c3)CCC4)CC2)cc1 (stereo not given),4
CN(c1ccc(C(=O)Nc2ccccc2C(F)(F)F)cc1)S(C)(=O)=O,-1
CC1CCCCN1C(=O)CSc1nnc(-c2ccc(Cl)s2)o1 (stereo not given),-2
CCOC(=O)CSc1snnc1-c1ccccc1,-3
CC(C)(C)n1nc2c(c1NC(=O)c1cccc(C(F)(F)F)c1)CS(=O)C2 (stereo not given),-6
Nc1[nH]n2c(=O)c3c(nc2c1N=Nc1ccc(Cl)cc1)CCCC3,30*
COc1ccc(S(=O)(=O)Nc2ccc3c(c2)OCCO3)cc1Cl,-2
CCn1c(SCC(=O)c2ccc(F)cc2)nnc1-c1ccoc1C,6
Cc1ccc(/C=N\Nc2nc3ccc(Cl)cc3[nH]2)o1,-4
Cc1nn(Cc2c(Cl)cccc2Cl)c(C)c1NC(=O)c1cnn2c(C(F)F)cc(-c3ccccc3)nc12,25
CCOC(=O)N1CCN(CC(=O)Nc2ccc(Oc3ccccc3)cc2)CC1,14
COc1ccc(C(=O)c2c(C(F)(F)F)oc3c2C(=O)c2ccccc2C3=O)cc1OC,36*
O=C(NCc1ccco1)c1ccc2snnc2c1,0
Cc1ccc(C(=O)c2c(C)oc3c2C(=O)C(=O)c2ccccc2-3)cc1,55*
COC(=O)c1ccc(NC(=O)CSc2nccn2CCc2ccccc2)cc1,-2
O=C(NNC(=O)c1ccc([N+](=O)[O-])o1)c1ccccc1,0
CC(=O)N(Cc1ccc(F)cc1)C1=C(NCc2ccccc2)C(=O)c2ccccc2C1=O,39*
